Assay results: PubChem BioAssay (Tox21)
Values joined by “and” are separate entries in the source; they are usually repeats but may differ in a detail not shown here. Equal values may be shown once. Results filed as inconclusive are left out. A call without a number means that no potency is given here. The source holds several records for some structures; these can differ, active in one and inactive in another. Active and inactive are the calls of the source. Unless noted, calls follow the shape of the dose curve; as a rule, active = well fitted cell-killing curve with a large enough effect in the repeat runs (not every such curve was filed as active); inconclusive = weak or mixed curves, or effect the other way; inactive = no such curve, though single readings can be large or run the other way.

Test system: not listed separately
Assay: qHTS assay to identify small molecule antagonists of the farnesoid-X-receptor (FXR) signaling pathway - cell viability counter screen (AID 743221); also: nearly all actives have a fitted effect of over 50% in size
Details: FXR-bla HEK293T viability, CellTiter-Glo luminescence, 16 h; series mostly up to 62.6 µM; activity change, negative = cytotoxicity: at the top concentration
In short: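 Quantitative HTS of the Tox21 10K library run in parallel with the beta-lactamase reporter read. HEK 293T cells carrying a UAS-driven bla reporter got compound and 50 uM CDCA (final) for 16 h; ATP-based luminescence followed.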
Potency is read from the fitted curve at half-maximal effect.

Question: For CCCCCCCCCC(=O)O, which Potency is on record?
Answer: inactive

Question: For NS(=O)(=O)c1cc2c(cc1Cl)NC=NS2(=O)=O, which Potency is on record?
Answer: inactive

Question: Which Potency does the source give for CC(C)Cc1ccccc1 here?
Answer: inactive

Question: With Clc1cc(Cl)c(Cl)cc1Cl as the compound, how does the Potency read?
Answer: inactive

Question: For CCCCC(CC)COC(C)=O (stereo not given), which Potency is on record?
Answer: inactive

Question: With NCCNCCNCCNCCN as the compound, how does the Potency read?
Answer: inactive

Question: Which Potency does the source give for CCOC(=O)C1OC1c1ccccc1 (stereo not given) here?
Answer: inactive

Question: Which Potency does the source give for CC1COc2ccccc2N1C(=O)C(Cl)Cl (stereo not given) here?
Answer: inactive

Question: With CCCCCCCCC as the compound, how does the Potency read?
Answer: inactive

Question: Which Potency does the source give for Cc1cc(O)cc(C)c1Cl here?
Answer: inactive

Question: Which Potency does the source give for CC1=C(/C=C/C(C)=C/C=C/C(C)=C/CO)C(C)(C)CCC1 here?
Answer: inactive

Question: For CC1(C)O[C@@H]2C[C@H]3[C@@H]4C[C@H](F)C5=CC(=O)CC[C@]5(C)[C@H]4[C@@H](O)C[C@]3(C)[C@]2(C(=O)CO)O1, which Potency is on record?
Answer: inactive

Question: For Nc1nc2ncc(CNc3ccc(C(=O)N[C@@H](CCC(=O)O)C(=O)O)cc3)nc2c(=O)[nH]1, which Potency is on record?
Answer: inactive

Question: Which Potency does the source give for ClC1=C(Cl)C(Cl)(Cl)C(Cl)=C1Cl here?
Answer: inactive

Question: For CS(=O)(=O)c1ccc([C@@H](O)[C@@H](CO)NC(=O)C(Cl)Cl)cc1, which Potency is on record?
Answer: inactive

Question: For OC1CCCC1, which Potency is on record?
Answer: inactive

Question: For CC(C)(N=C=O)c1cccc(C(C)(C)N=C=O)c1, which Potency is on record?
Answer: inactive

Question: With OCCOCCOCCOCCO as the compound, how does the Potency read?
Answer: inactive

Question: With C=C1C2CCC(C2)C1(C)C (stereo not given) as the compound, how does the “activity change, negative = cytotoxicity” value read?
Answer: -0.276% [at 81.1 µM] (inactive)

Question: With O=S(=O)(Oc1ccc(Cl)cc1Cl)c1ccccc1 as the compound, how does the Potency read?
Answer: inactive

Question: For C[C@@H]1O[C@@H](OC[C@H]2O[C@@H](Oc3c(-c4ccc(O)c(O)c4)oc4cc(O)cc(O)c4c3=O)[C@H](O)[C@@H](O)[C@@H]2O)[C@H](O)[C@H](O)[C@H]1O, which Potency is on record?
Answer: inactive

Question: With Cn1c([N+](=O)[O-])cnc1COC(N)=O as the compound, how does the Potency read?
Answer: inactive

Question: For CC(C)(C)C1CCC(O)CC1 (stereo not given), which Potency is on record?
Answer: inactive

Question: For C=C1CC[C@H](O)CC1=C/C=C1\CCC[C@]2(C)[C@@H]([C@H](C)/C=C/[C@H](C)C(C)C)CC[C@@H]12, which “activity change, negative = cytotoxicity” value is on record?
Answer: -14.7% (inactive)

Question: For CC1=C(CC(=O)O)c2cc(F)ccc2/C1=C\c1ccc(S(C)=O)cc1 (stereo not given), which Potency is on record?
Answer: inactive

Question: For CCOC(=O)/C=C\C(=O)OCC, which Potency is on record?
Answer: inactive

Question: Which Potency does the source give for CCCCC(CC)C(=O)OCCOCCOCCOC(=O)C(CC)CCCC (stereo not given) here?
Answer: inactive

Question: With O=[N+]([O-])C(CO)(CO)CO as the compound, how does the Potency read?
Answer: inactive

Question: With CC1CC(OC(=O)c2ccccc2O)CC(C)(C)C1 (stereo not given) as the compound, how does the Potency read?
Answer: inactive

Question: With CCCCC(CC)COC(=O)/C=C\C(=O)OCC(CC)CCCC (stereo not given) as the compound, how does the “activity change, negative = cytotoxicity” value read?
Answer: -2.99% (inactive)

Question: With Oc1c(Cl)cc(Cl)c(Cl)c1Cl as the compound, how does the Potency read?
Answer: inactive

Question: Which Potency does the source give for CCCCCCCCCCCCN here?
Answer: inactive and 49 µM (active)

Question: For C=C(C)C(=O)OCCC[Si](OC)(OC)OC, which Potency is on record?
Answer: inactive

Question: Which Potency does the source give for COC(=O)c1ccccc1O here?
Answer: inactive

Question: With Cc1ccc(C)c(C)c1 as the compound, how does the Potency read?
Answer: inactive

Question: Which Potency does the source give for C=C(C)C(=O)OCCCCCCCCCCCC here?
Answer: inactive

Question: With Nc1cc(-c2ccncc2)c[nH]c1=O as the compound, how does the Potency read?
Answer: inactive

Question: Which “activity change, negative = cytotoxicity” value does the source give for O=C1CCCCC1 here?
Answer: -2.16% (inactive)

Question: With CCc1ccc(O)cc1 as the compound, how does the Potency read?
Answer: inactive

Target: Vitamin D3 receptor (Homo sapiens) (UniProt P11473)
Sequence (P11473 whole entry, looked up): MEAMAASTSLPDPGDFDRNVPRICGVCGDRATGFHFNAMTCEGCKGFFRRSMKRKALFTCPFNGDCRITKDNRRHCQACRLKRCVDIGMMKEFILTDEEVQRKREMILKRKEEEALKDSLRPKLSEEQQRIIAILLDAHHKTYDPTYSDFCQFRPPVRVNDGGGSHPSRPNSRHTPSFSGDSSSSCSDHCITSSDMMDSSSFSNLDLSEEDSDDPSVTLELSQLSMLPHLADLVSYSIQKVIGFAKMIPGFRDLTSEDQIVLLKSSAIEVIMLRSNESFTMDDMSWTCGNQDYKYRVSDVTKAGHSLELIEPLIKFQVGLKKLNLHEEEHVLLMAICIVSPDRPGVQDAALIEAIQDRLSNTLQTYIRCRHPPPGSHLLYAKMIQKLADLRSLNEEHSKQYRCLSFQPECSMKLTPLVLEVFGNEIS
Assay: qHTS assay to identify small molecule agonists of the vitamin D receptor (VDR) signaling pathway (AID 743222; calls by dose curve)
Details: HEK293T VDR-UAS-bla, beta-lactamase FRET ratio, 16 h; series mostly up to 63.5 µM; activation: at the top concentration
In short: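 VDR-bla cells, 2,000/well; 4 h preincubation 37C; cpd (DMSO) 16 h; LiveBLAzer B/G substrate 2 h RT; fluorescence intensity read.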

Question: With CCCCCCCCCC(=O)O as the compound, how does the Potency read?
Answer: inactive

Question: With NS(=O)(=O)c1cc2c(cc1Cl)NC=NS2(=O)=O as the compound, how does the Potency read?
Answer: inactive

Question: With CCCCC(CC)COC(C)=O (stereo not given) as the compound, how does the Potency read?
Answer: inactive

Question: For NCCNCCNCCNCCN, which Potency is on record?
Answer: inactive

Question: With CCOC(=O)C1OC1c1ccccc1 (stereo not given) as the compound, how does the “activation” value read?
Answer: 3.29% [at 81.1 µM] (inactive)

Question: For CC1COc2ccccc2N1C(=O)C(Cl)Cl (stereo not given), which Potency is on record?
Answer: inactive

Question: Which Potency does the source give for CCCCCCCCC here?
Answer: inactive

Question: With CC1(C)O[C@@H]2C[C@H]3[C@@H]4C[C@H](F)C5=CC(=O)CC[C@]5(C)[C@H]4[C@@H](O)C[C@]3(C)[C@]2(C(=O)CO)O1 as the compound, how does the “activation” value read?
Answer: -13.7% (inactive)

Question: With Nc1nc2ncc(CNc3ccc(C(=O)N[C@@H](CCC(=O)O)C(=O)O)cc3)nc2c(=O)[nH]1 as the compound, how does the “activation” value read?
Answer: 11.1% (inactive)

Question: For ClC1=C(Cl)C(Cl)(Cl)C(Cl)=C1Cl, which Potency is on record?
Answer: inactive

Question: For CS(=O)(=O)c1ccc([C@@H](O)[C@@H](CO)NC(=O)C(Cl)Cl)cc1, which Potency is on record?
Answer: inactive

Question: Which Potency does the source give for OC1CCCC1 here?
Answer: inactive

Question: With CC(C)(N=C=O)c1cccc(C(C)(C)N=C=O)c1 as the compound, how does the Potency read?
Answer: inactive

Question: With OCCOCCOCCOCCO as the compound, how does the Potency read?
Answer: inactive

Question: For C=C1C2CCC(C2)C1(C)C (stereo not given), which “activation” value is on record?
Answer: 2.84% [at 81.1 µM] (inactive)

Question: With O=S(=O)(Oc1ccc(Cl)cc1Cl)c1ccccc1 as the compound, how does the Potency read?
Answer: inactive

Question: For C[C@@H]1O[C@@H](OC[C@H]2O[C@@H](Oc3c(-c4ccc(O)c(O)c4)oc4cc(O)cc(O)c4c3=O)[C@H](O)[C@@H](O)[C@@H]2O)[C@H](O)[C@H](O)[C@H]1O, which Potency is on record?
Answer: inactive

Question: With Cn1c([N+](=O)[O-])cnc1COC(N)=O as the compound, how does the Potency read?
Answer: inactive

Question: Which Potency does the source give for CC(C)(C)C1CCC(O)CC1 (stereo not given) here?
Answer: inactive

Question: With C=C1CC[C@H](O)CC1=C/C=C1\CCC[C@]2(C)[C@@H]([C@H](C)/C=C/[C@H](C)C(C)C)CC[C@@H]12 as the compound, how does the Potency read?
Answer: 3.86 µM (active)

Question: For CCOC(=O)/C=C\C(=O)OCC, which Potency is on record?
Answer: inactive

Question: Which Potency does the source give for CCCCC(CC)C(=O)OCCOCCOCCOC(=O)C(CC)CCCC (stereo not given) here?
Answer: inactive

Question: For O=[N+]([O-])C(CO)(CO)CO, which Potency is on record?
Answer: inactive

Question: For CCCCC(CC)COC(=O)/C=C\C(=O)OCC(CC)CCCC (stereo not given), which Potency is on record?
Answer: inactive

Question: Which Potency does the source give for Oc1c(Cl)cc(Cl)c(Cl)c1Cl here?
Answer: inactive

Question: Which Potency does the source give for COC(=O)c1ccccc1O here?
Answer: inactive

Question: With Cc1ccc(C)c(C)c1 as the compound, how does the Potency read?
Answer: inactive

Question: Which Potency does the source give for C=C(C)C(=O)OCCCCCCCCCCCC here?
Answer: inactive

Question: For Nc1cc(-c2ccncc2)c[nH]c1=O, which “activation” value is on record?
Answer: -0.186% (inactive)

Question: With O=C1CCCCC1 as the compound, how does the Potency read?
Answer: inactive

Question: For CCc1ccc(O)cc1, which Potency is on record?
Answer: inactive
